ERp5 inh: blocks human ERp5 reductase activity on insulin; Q15084; ERp5 insulin aggregation, absorbance 650 nm, 90 min; inhibition, % at 9.99 µM; 0.05% of 350,000 active; AID 651711;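 active = mean replicate inhibition above about 25%, with every replicate also reaching it, limit read from the data, passing the limit was not always enough; inconclusive = only one of those two criteria met; inactive = neither criterion met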
PDI inh: PDI (human) enzyme inhibition | PDI insulin aggregation turbidity, A650, 90 min | inhibition, % at 10 µM | 0.052% of 350,000 active;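 active = mean inhibition across replicates of 30% or more, whatever share of single replicates reach that level; inconclusive = mean inhibition below 30% while every single replicate reaches 30%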
MLL AF4-AF9 inh: MLL-AF4/AF9 protein interaction inhibition; AlphaScreen, biotin-AF4 peptide binding to FLAG-AF9; P42568; inhibition, % at 10 µM; 0.47% of 350,000 active; AID 651704;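 active = every replicate reaching a set inhibition limit, whatever the replicate mean, cut at about 25% in these data; inconclusive = mean inhibition reaches that limit but some replicates miss it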;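 note: 0% = plate neutral control median and 100% = total signal loss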
Target sequence (P42568 whole entry, looked up): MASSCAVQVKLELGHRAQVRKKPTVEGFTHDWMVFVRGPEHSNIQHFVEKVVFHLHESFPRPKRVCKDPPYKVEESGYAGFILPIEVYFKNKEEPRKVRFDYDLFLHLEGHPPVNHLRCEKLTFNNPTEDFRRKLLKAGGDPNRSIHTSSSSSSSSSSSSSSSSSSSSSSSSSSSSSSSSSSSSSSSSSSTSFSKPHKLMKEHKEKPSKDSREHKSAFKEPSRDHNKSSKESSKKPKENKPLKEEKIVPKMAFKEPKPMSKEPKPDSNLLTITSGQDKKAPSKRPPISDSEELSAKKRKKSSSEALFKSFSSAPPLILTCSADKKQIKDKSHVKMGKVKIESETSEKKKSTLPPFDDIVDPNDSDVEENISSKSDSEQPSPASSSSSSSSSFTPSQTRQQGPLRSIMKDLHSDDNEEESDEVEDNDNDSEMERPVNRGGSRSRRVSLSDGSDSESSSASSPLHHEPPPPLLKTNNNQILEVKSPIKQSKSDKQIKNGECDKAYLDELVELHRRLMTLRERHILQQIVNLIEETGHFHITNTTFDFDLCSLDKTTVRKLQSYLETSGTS
ERAP1 inh: blocks human ERAP1 aminopeptidase activity; recombinant ERAP1, Leu-AMC fluorescence, 60 min; inhibition, % at 10.7 µM; 0.15% of 340,000 active;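 active = mean replicate inhibition of at least 30%, or all replicates individually reaching that 30% level; inactive = mean below 30% and not every replicate reaching it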;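 note: 0% = neutral control wells and 100% = L-leucinethiol positive control wells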
DENV2 CPE: inhibitors of DENV2 cytopathic effect. DENV2-infected cells, cytopathic effect rescue, plate reader. CPE inhibition, % at 9.99 µM. 1.7% of 350,000 active. AID 651640; in the data active = CPE inhibition above about 20%, passing the limit was not always enough; inconclusive = no clear call, values can overlap the other calls; tested in BHK-21 cells;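 note: 0% = median of neutral control wells and 100% = median of positive control wells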
An asterisk follows results filed as active; ? = inconclusive; . = no result given; ! = not confirmed by another sample. Hits are enriched below; roughly 1.8% of the tested compounds scored in any of these assays.

SMILES	ERp5 inh	PDI inh	MLL AF4-AF9 inh	ERAP1 inh	DENV2 CPE
CC1C(=O)N(Cc2cn(Cc3ccco3)nn2)CCS(=O)(=O)N1Cc1ccc(-c2ccccc2C(F)(F)F)cc1 (configuration not stated)	15	.	-1	1	65*
COc1ccc(C(C(=O)NCc2ccccc2)n2c(-c3ccncc3)nc3ccccc32)cc1 (configuration not stated)	4	.	2	6	22*
CC1(C)CC(=O)N(CC(=O)O)c2ccccc2S1(=O)=O	2	.	-6	-1	34*
C[C@H](CO)N1C[C@H](C)[C@H](CN(C)C(=O)C2CC2)Oc2cc(C#Cc3ccncc3)ccc2S1(=O)=O	-3	.	1	-1	3
COc1ccc(C#Cc2ccc3c(c2)O[C@@H](CN(C)C(C)=O)[C@H](C)CN([C@@H](C)CO)S3(=O)=O)cc1	-2	.	7	0	1
S=C(NCCCN1CCOCC1)N1CCN(c2nc(-c3ccccc3)cs2)CC1	-2	2	15	9	?
C[C@H]1CN([C@@H](C)CO)C(=O)c2cc(NC(=O)C3CC3)ccc2O[C@H]1CN(C)Cc1ccc(C(F)(F)F)cc1	6	.	-1	-4	27*
COCC(=O)Nc1ccc2c(c1)C(=O)N(C)[C@@H]1CC[C@@H](CC(=O)NCC(F)(F)F)O[C@@H]1CO2	4	.	0	1	81*
Cc1ccc(S(=O)(=O)Nc2ccc(O)c3cccnc23)cc1	-7	6	4	1	0
CC1C=NC(S(=O)(=O)N2CC[C@@H]3[C@@H](CO)N(C)c4ccc(-c5ccc(F)cc5)cc4[C@@H]32)=N1 (some centres not stated)	.	.	.	.	21*
CCNC(=O)Nc1ccc2c(c1)C(=O)N(C)[C@@H]1CC[C@H](CC(=O)NCc3ccccc3F)O[C@H]1CO2	3	.	-1	-2	71*
O=C(C[C@H]1CC[C@H](NC(=O)c2ccncc2)[C@H](CO)O1)NCCc1ccncc1	-3	.	-1	-1	-3
C/C(=N\NC(=O)CC#N)c1cc2ccc(O)cc2oc1=O	8	7	-2	80*	-9
CN1[C@H](C(=O)NCC2CCCCC2)[C@@H](CO)[C@@H]2Cn3c(cccc3=O)[C@@H]21	-10	.	1	-3	12
COc1cccc(NC(=O)N2[C@@H]3CNC[C@H]2C3c2ccc(/C=C/c3ccccc3)cc2)c1 (some centres not stated)	-1	.	21	-2	89*!
COc1ccc(C2=Nn3c(nnc3-c3ccccc3Cl)SC2)cc1OCC1CC1	3	4	7	.	32*
COc1cccc(-c2ccc([C@H]3[C@H]4CN(C(=O)c5ccc(F)cc5)CCCCN4[C@H]3CO)cc2)c1	-1	.	-6	0	11
C[C@@H]1CN([C@H](C)CO)C(=O)c2cc(-c3ccccc3F)cnc2O[C@H]1CN(C)Cc1cccc(C(=O)O)c1	-2	.	-5	-1	2
C[C@H]1CN([C@@H](C)CO)C(=O)c2cc(NC(=O)c3ccncc3)ccc2O[C@@H]1CN(C)C(=O)NC1CCCCC1	-1	.	-3	-1	5
C/C(=N/NC(=O)CNc1ccc(C)cc1)c1ccc(Br)s1	1	10	8	0	4
C[C@@H]1CN([C@H](C)CO)C(=O)c2cccc(NC(=O)Nc3cccc4ccccc34)c2O[C@@H]1CN(C)C(=O)Nc1ccc(C(F)(F)F)cc1	42*	.	5	-1	?
C(=N\N1CCN(Cc2ccccc2)CC1)/c1ccc(-c2ccccc2)cc1	-3	-6	-4	1	11
O=S(=O)(Nc1ccc(Br)cc1)c1cccc2nonc12	0	8	1	-6	-2
NCc1csc(NC(=O)Nc2cccc(Cl)c2)n1	4	-2	8	-4	25*
CO[C@H]1CN(C)C(=O)c2cc(NC(=O)Nc3ccccc3Cl)ccc2OC[C@@H](C)NC[C@@H]1C	-14	.	0	-1	31*
SMILES	ERp5 inh	PDI inh	MLL AF4-AF9 inh	ERAP1 inh	DENV2 CPE
CN(C)CC(=O)N[C@H]1CC[C@H](CCn2cc(C3CCCC3)nn2)O[C@H]1CO	-4	.	-2	-1	0
C[C@@H]1CN([C@@H](C)CO)C(=O)c2cccc(NC(=O)c3cnccn3)c2O[C@H]1CN(C)Cc1ccc(C(=O)Nc2ccccc2N)cc1	4	.	2	0	2
CCOC(=O)[C@H]1[C@H]2COc3ccc(Cl)cc3[C@@H]2N2C(=O)c3ccc(Cl)cc3NC(=O)[C@@]12C	2	-1	5	-6	52*
COc1cccc(NC(=O)N2[C@@H]3CNC[C@H]2C3c2ccc(-c3ccccc3)cc2)c1 (some centres not stated)	0	.	5	0	99*!
O=C(C[n+]1cccc2ccccc21)c1ccccc1	.	-10	.	.	.
CC(=O)c1cccc(NC(=O)c2noc3c2CCc2ccccc2-3)c1	5	0	-13	-4	22*
CC1=CC(C)(C)Nc2ccc(OC(=O)c3ccco3)cc21	.	4	.	.	.
CC(C)NC(=O)N1CCCCN2[C@H](CO)[C@H](c3ccc(C#Cc4ccccc4)cc3)[C@@H]2C1	-5	.	-5	1	-10
CCCNC(=O)N1C[C@@H](C)[C@H](OC)CN(C)C(=O)c2ccc(NC(=O)C3CCC3)cc2OC[C@H]1C	-6	.	-2	-3	40*
O=C(/C=C/c1ccc2c(c1)OCO2)c1ccc(O)cc1O	5	73*	7	-1	4
CN1C(=O)c2cc(NC(=O)C3CCCC3)ccc2OC[C@H]2O[C@@H](CC(=O)NCC3CC3)CC[C@@H]21	13	.	-1	-2	32*
CCC(=O)N1CC2(C1)[C@H](c1ccccc1)[C@H](CO)N2CC1CCOCC1	1	.	-3	-1	70*
O=C(NCCS(=O)(=O)N1CCN(c2ccccc2)CC1)C1CC1	2	-3	-20	-3	104*
COCCn1c(N)c(N(Cc2ccccc2)C(=O)C2=COCCO2)c(=O)[nH]c1=O	3	8	-2	58*	-4
O=S(=O)(c1ccc(NC(=S)N2CCCCC2)cc1)N1CCCCC1	0	-4	2	1	-3
C[C@@H]1CN([C@@H](C)CO)C(=O)c2cc(NS(=O)(=O)c3cn(C)cn3)ccc2O[C@@H](C)CCCCO[C@@H]1CN(C)C(=O)Cc1ccccc1	5	.	0	-3	63*
Cc1cc(C(=O)Nc2cccc3c2O[C@@H](CN(C)C(=O)NC2CCCCC2)[C@H](C)CN([C@H](C)CO)C3=O)n(C)n1	0	.	-2	2	-5
CC(=O)Oc1ccc(C2OC(=O)c3ccccc3N2C(C)=O)cc1 (configuration not stated)	.	32*	0	.	.
C=CCOC(=O)C1=C[C@@H](c2ccc(C(F)(F)F)cc2)[C@H](CCCO)[C@@H](OCC)O1	1	3	-5	10	36*!
CCS(=O)(=O)N1CCCCN2[C@H](CO)[C@H](c3ccc(-c4ccc(C#N)cc4)cc3)[C@H]2C1	-6	.	4	-1	55*

Compound activity as filed in PubChem.
